Rows were chosen to be rich in hits. Some 3.5% of all compounds tested hit in one or more screens of this group.
MITF inh: inhibitors of human MITF; AID 1259374; O75030; 650,000 compounds, 0.91% hits; AlphaScreen MITF homodimerization, bead proximity signal; inhibition, % at 2.6 µM; in the data active = inhibition above about 50%;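 note: 0% = vehicle wells with protein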
GPR151 activ: human GPR151 activation; activation, % at 11.2 µM; 650,000 compounds, 1% hits; PathHunter beta-arrestin GPR151 cells, luminescence; Q8TDV0; in the data active = activation above about 4.9%;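 note: 0% = median of compound wells and 100% = cells with positive control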
FBW7 act: activators of human E3 ligase FBW7 | 650,000 compounds, 0.13% hits | normalized activity (activation), % at 26.1 µM | AlphaScreen FBW7–phospho-cyclin E peptide binding, activator screen | AID 1259310; in the data active = normalized activity above about 1.9%;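 note: purified mutant Fbw7 with reduced substrate affinity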
Target sequence (Q969H0 whole entry, looked up): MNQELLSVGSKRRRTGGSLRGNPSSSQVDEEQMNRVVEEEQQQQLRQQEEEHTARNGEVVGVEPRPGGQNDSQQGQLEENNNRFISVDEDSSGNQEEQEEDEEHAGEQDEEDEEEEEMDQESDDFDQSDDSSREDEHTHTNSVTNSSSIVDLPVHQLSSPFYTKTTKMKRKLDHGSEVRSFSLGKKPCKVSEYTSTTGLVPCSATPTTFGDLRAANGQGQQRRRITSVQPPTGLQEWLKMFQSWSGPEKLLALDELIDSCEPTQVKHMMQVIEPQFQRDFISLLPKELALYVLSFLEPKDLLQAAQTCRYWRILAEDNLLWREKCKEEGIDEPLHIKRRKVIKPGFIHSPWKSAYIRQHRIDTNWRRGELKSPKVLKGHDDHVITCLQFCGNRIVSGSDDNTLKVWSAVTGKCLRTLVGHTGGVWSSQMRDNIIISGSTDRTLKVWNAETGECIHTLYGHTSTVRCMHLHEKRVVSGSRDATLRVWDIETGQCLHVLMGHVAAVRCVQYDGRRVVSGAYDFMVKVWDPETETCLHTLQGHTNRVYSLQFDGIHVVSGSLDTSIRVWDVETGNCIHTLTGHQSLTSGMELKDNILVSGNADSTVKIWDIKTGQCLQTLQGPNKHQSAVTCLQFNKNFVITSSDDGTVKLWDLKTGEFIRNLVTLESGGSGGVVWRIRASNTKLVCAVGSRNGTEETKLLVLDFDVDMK
TEAD-YAP block: TEAD-YAP interaction inhibition; inhibition, % at 9.12 µM; AID 1259422; HEK-TIYL cells, TEAD-Gal4/YAP UAS-luciferase luminescence; 640,000 compounds, 1.4% hits; in the data active = inhibition above about 32%;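 note: 0% = median of test compound wells and 100% = reference inhibitor wells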
Numbers without * were called inactive.

SMILES | MITF inh | GPR151 activ | FBW7 act | TEAD-YAP block
COc1ccc(-n2[nH]c(C)c(N=O)c2=O)cc1 | 3 | 1 | 0 | 39*
CCOc1ccc(NC(=O)C2=C(C)NC(=O)NC2c2cccc(Cl)c2)cc1 (stereo unspecified) | 13 | -1 | 0 | -3
O=C(NCCc1ccccc1)C1C2C3CCC(C3)C12 (stereo unspecified) | -5 | -4 | 0 | 58*
COc1ccc(C)cc1NC(=O)NCc1cc(C)n(C)n1 | 0 | 1 | 0 | 35*
CCOc1cc(-c2nnc(SCC(=O)Nc3ccc(C)c(C)c3)nc2-c2ccc(OC)c(OCC)c2)ccc1OC | -11 | -1 | 1 | -2
COc1cccc(CN2CCN(S(=O)(=O)c3cccc([N+](=O)[O-])c3)CC2)c1 | 12 | -1 | 0 | 2
CCOc1cc(/C=N/NC(=O)Cn2c(-c3nonc3N)nc3ccccc32)ccc1O | 6 | 0 | 0 | 46*
COC(=O)c1ccc(NC(=O)CSc2ccccc2C(=O)O)cc1 | -4 | -2 | 0 | 11
O=S(=O)(c1ccc(Cl)c(Cl)c1)N1CCc2ccccc21 | -7 | 1 | 0 | 14
CCOc1ccc(-n2nnnc2-c2ccc3ccccc3n2)cc1 | -3 | 0 | 0 | 9
N#Cc1cc(-c2ccnc(Nc3ccc(-n4cnc(N5CCC(O)CC5)n4)cc3)n2)ccc1N1CCC(O)CC1 | -3 | 1 | 0 | 50*
CC1(C)CC(=NNC(=O)c2n[nH]c3c2CCC3)CC(C)(C)N1 | 4 | 3 | 0 | 62*
O=C(Nc1nonc1-c1nc2ccccc2n1Cc1c(F)cccc1Cl)c1ccccc1Cl | -8 | 1 | 0 | 65*
COc1ccc(CNC(=O)C2CC(c3ccccc3F)=NO2)cc1 (stereo unspecified) | -11 | 0 | 0 | 0
CC(=O)NC(=O)c1cc2ccccc2oc1=Nc1ccc(C)cc1 | -10 | 1 | 0 | 35*
COc1cccc(NC(=O)c2cnc(N3CCN(c4ncccn4)CC3)c3ccccc23)c1 | 1 | -1 | 0 | 20
COc1cc(C(=O)Nc2ccc3c4c(cccc24)CC3)cc(OC)c1OC | 11 | 0 | 0 | 53*
CC(=O)OC1c2cc(C)ccc2NC(c2ccc(F)cc2)C1(C)C (stereo unspecified) | 9 | 0 | 0 | 34*
CCCNc1ncnc2nc(Nc3ccc(-n4ccnc4)cc3)[nH]c12 | 12 | 0 | 0 | -5
CC(=C\c1sc2oc3ccccc3c2[n+]1CCO)/C=C1/Sc2oc3ccccc3c2N1CCO | -8 | -1 | 0 | -1
O=c1cc(CN2CCCCC2)c2cc(O)ccc2o1 | 6 | 0 | 0 | 1
CC(C)N(CCNc1nc(Nc2ccc(-n3ccnc3)cc2)nc2c1ncn2C(C)C)C(C)C | 5 | -1 | 1 | 60*
CCOC(=O)c1c(C)oc2ccc(NS(=O)(=O)c3ccc(OC)cc3)cc12 | 4 | 4 | 0 | 42*
O=C(Nc1ccc(F)cc1)c1cccc(Cl)c1 | -5 | -2 | 0 | -25
CCOC(=O)c1c(C)oc2ccc(NS(=O)(=O)c3ccc(OCC)cc3)cc12 | 13 | 1 | 0 | 54*
SMILES | MITF inh | GPR151 activ | FBW7 act | TEAD-YAP block
NC1=NC(=O)/C(=C/c2ccc(-c3cccc(C(=O)O)c3)o2)S1 | 3 | 0 | 0 | 70*
c1cncc(CNc2nc(N3CCOCC3)nc3c2ncn3-c2ccsc2)c1 | 10 | -2 | 0 | 45*
COc1ccc(C(=O)N2CCc3cc(OC)c(OC)cc3C2COc2ccc(C(C)C)cc2)cc1OC (stereo unspecified) | 6 | 0 | 0 | -6
CCn1c2ccccc2c2cc(CN3CCN(S(=O)(=O)c4ccc(F)cc4)CC3)ccc21 | 27 | 0 | 0 | 7
Cc1cccc2oc(-c3ccc(N)cc3)nc12 | 2 | -3 | 0 | 51*
COc1ccc(C2CC(=O)C3=C(C2)NC(C)=C(C(=O)OCc2ccccc2)C3c2cccc([N+](=O)[O-])c2)cc1 (stereo unspecified) | 1 | 1 | 0 | 59*
Cc1ccc(C)c(OCC(=O)Nc2nc3ccccc3s2)c1C | 16 | 3 | 0 | -4
CCOC(=O)C(NC(=O)CC)(Nc1sc2c(c1C(=O)OC)CCN(C)C2)C(F)(F)F (stereo unspecified) | -6 | -1 | 3.4* | -11
OC[C@@H]1CCCN1c1ccnc2c(-c3cc4ccccc4o3)cnn12 | -6 | -4 | 0 | 44*
Cc1cc(C)c(C(=O)/C=C/c2ccncc2)c(=O)[nH]1 | -13 | 0 | 0 | 32
CCCc1nnc(NC(=O)NCN2C(=O)C3C4C=CC(C4)C3C2=O)s1 (stereo unspecified) | -7 | 2 | 0 | 6
O=C1CCCN1CCCNc1nc(Nc2ccccc2)nc2c1ncn2-c1ccccc1 | 6 | -1 | 0 | 39*
CN(C)S(=O)(=O)c1cccc(C(=O)Nc2cccc(O)c2)c1 | -10 | 0 | 0 | 58*
COc1ccccc1-n1c(SCCc2ccccc2)nc2c(c1=O)C1(CCCCC1)Cc1ccccc1-2 | 1 | 0 | 0 | 12
CC(=O)Oc1ccc(C(=O)Nc2ccc3ccccc3c2)cc1 | -17 | -1 | 0 | 36*
Cc1ccc(NC(=O)/C(=C/c2ccc3c(c2)OCO3)NC(=O)c2ccc(Br)cc2)cc1F | -10 | 2 | 0 | 5
c1ccc(-c2nn3cnnc3c3ccccc23)cc1 | 6 | 1 | 0 | -15
CC1CCC(C(C)C)C(OC(=O)Cn2c(-c3ccc(Cl)cc3)[n+](C)c3ccccc32)C1 (stereo unspecified) | -3 | 4 | 0 | 45*
CC(C)NC(=O)CNCc1ccc2c(c1)OCO2 | 34 | 1 | 0 | -4
COc1ccccc1NC(=O)N1CCC(c2nc3ccc(Cl)cc3[nH]2)CC1 | -3 | 0 | 0 | 80*
O=C1NC(=O)C2(CCN(Cc3ccccc3)CC2)C1c1ccccc1 (stereo unspecified) | 2 | 0 | 0 | -5
Nc1c(C(=O)NC2CC2)sc2nc(-c3ccc4c(c3)OCO4)ccc12 | 7 | -1 | 0 | 42*
NNc1nc(Nc2ccccc2)nc(Nc2ccccc2)n1 | 4 | -1 | -1 | 35*
CC(=O)c1cccc(NC(=O)/C(=C/c2ccco2)NC(=O)c2ccco2)c1 | 0 | 1 | 0 | -10
COc1ccccc1N=C1SCCN1C(=O)c1ccc([N+](=O)[O-])o1 | 3 | -1 | 2.2* | 4
SMILES | MITF inh | GPR151 activ | FBW7 act | TEAD-YAP block
c1ccc(-n2cnc3c(NCCN4CCOCC4)nc(Nc4ccc(N5CCOCC5)cc4)nc32)cc1 | 18 | 4 | 0 | 59*
CC(=O)c1cccc(-c2nc(Nc3ccccc3)c3ncn(-c4ccsc4)c3n2)c1 | -20 | 1 | 0 | -4
Cc1ccc2nc(-c3ccccc3)c(N)n2c1 | -1 | -10 | 0 | 69*
COc1ccc(NC(=O)C2CC(=O)NC(=Nc3ccc(C)c(C)c3)S2)cc1 (stereo unspecified) | 0 | -1 | 0 | 5
FC(F)(F)c1cccc(CNc2nc(NCc3cccnc3)nc3c2ncn3-c2ccsc2)c1 | 1 | 1 | 0 | 56*
CNC(=O)/C(C#N)=C/c1c(Oc2cc(C)ccc2C(C)C)nc2ccccn2c1=O | 8 | -6 | 0 | 34*
